The source of these data is PubChem BioAssay (NCI).

Each structure is given as a SMILES string. About 79,000 compounds went through this panel and 15% of them were active in at least one assay; those are over-represented in the sample as a whole. Unmarked numbers belong to inactive results. Calls of active or inactive are those of the source. Cut-off read from the data, not from the text of the source: active = growth inhibition above about 70%; inactive = the rest.

Test [1] can be described thus: NCI Yeast Anticancer Drug Screen. Data for the rad50 strain (AID 155).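 Note: 0% = growth of vehicle-only cultures of the same strain.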 Conditions: S. cerevisiae rad50 strain growth inhibition, hits give high values. The essentials: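 A DNA repair-deficient yeast mutant serves as the test organism; compound-induced growth inhibition is calculated against vehicle-treated cells.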
Test [2] is described as follows: NCI Yeast Anticancer Drug Screen. Data for the mec2-1 strain (AID 157). The conditions noted are these: S. cerevisiae mec2-1 strain, hits give high values. The procedure, abridged:
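Growth inhibition is read against vehicle-treated controls after compound exposure of the mec2-1 yeast strain, which is defective in DNA damage repair or cell cycle control.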

The nature of test [3]: NCI Yeast Anticancer Drug Screen. Data for the sgs1 mgt1 strain (AID 161).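 Note: 0% = growth of cultures given vehicle only.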 Conditions: S. cerevisiae sgs1 mgt1 strain, hits give high values. The procedure, abridged:
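Percent growth inhibition was derived by comparing compound-exposed mutant yeast with vehicle-exposed cultures. The strain carries alterations in DNA damage repair.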

Test [4] in a line: NCI Yeast Anticancer Drug Screen. Data for the cln2 rad14 strain (AID 165).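 Note: 0% = growth equal to vehicle treated cultures.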 Conditions: S. cerevisiae cln2 rad14 strain, hits give high values. The procedure, abridged: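 Growth inhibition, relative to vehicle-treated controls, is the read-out. The test organism is a yeast strain with defined genetic alterations, cln2 rad14.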
A short description of test [5]: NCI Yeast Anticancer Drug Screen. Data for the bub3 strain (AID 167). Conditions: S. cerevisiae bub3 mutant strain, hits give high values. The procedure, abridged: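 Inhibition values come from growth of compound-treated mutant yeast normalised to vehicle-treated controls.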
A short description of test [6]: NCI Yeast Anticancer Drug Screen. Data for the mlh1 rad18 strain (AID 175). Conditions: S. cerevisiae mlh1 rad18 strain growth inhibition, hits give high values. The essentials: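 Cells of a genetically altered yeast strain, deficient in DNA damage repair, were treated with compound. Their growth was then compared with that of vehicle-treated cultures to give inhibition.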

[7] abbreviates: at 5.0 µM (retest, dose inferred, filed as 0.5).
[8] abbreviates: at 50.0 µM (retest, dose inferred, filed as 5.0).

As for `O=C1C=C(Cl)C(=O)C2=C1CCCC2`, the growth inhibition in test [1] (setting [7]) is 10%; in test [1] (setting [8]), 89% (active); in test [1] (at 50.0 µM) it was 95.2% (active); in test [2] (setting [7]) it was 11%; in test [2] (setting [8]), 98% (active); in test [2] (at 50.0 µM), 70.8% (active). Besides, the growth inhibition is 8% in test [3] (setting [7]); 98% (active) in test [3] (setting [8]); 61.1% in test [3] (at 50.0 µM); -1% in test [4] (setting [7]); 48% in test [4] (setting [8]); 59.2% in test [4] (at 50.0 µM). In addition, the growth inhibition in test [5] (setting [7]) was 1%; in test [5] (setting [8]) it was 98% (active); in test [5] (at 50.0 µM) it was 99.2% (active); in test [6] (setting [7]), 20%; in test [6] (setting [8]), 98% (active); in test [6] (at 50.0 µM), 93.9% (active).
As to `O=S(=O)(O)c1ccc2c(c1)C1C(C3C2C2(Cl)C(Cl)=C(Cl)C3(Cl)C2(Cl)Cl)C2(Cl)C(Cl)=C(Cl)C1(Cl)C2(Cl)Cl` (stereo unspecified), the growth inhibition in test [1] (setting [7]) was -7%; in test [1] (setting [8]), 80% (active); in test [1] (at 50.0 µM), 85.9% (active); in test [2] (setting [7]), -8%; in test [2] (setting [8]), 94% (active); in test [2] (at 50.0 µM), 89.9% (active). The growth inhibition in test [3] (setting [7]) is -19%; in test [3] (setting [8]), 77% (active); in test [3] (at 50.0 µM), 81% (active); in test [4] (setting [7]) it was 34%; in test [4] (setting [8]) it was 89% (active); in test [4] (at 50.0 µM), 83.7% (active). In addition, the growth inhibition in test [5] (setting [7]) is 21%; in test [5] (setting [8]), 91% (active); in test [5] (at 50.0 µM), 88.6% (active); in test [6] (setting [7]), 23%; in test [6] (setting [8]) it was 93% (active); in test [6] (at 50.0 µM), 84.4% (active).
As to `O=C1c2ccccc2C(=O)c2c1cc(O)c(O)c2O`, the growth inhibition in test [1] (setting [7]) is 17%; in test [1] (setting [8]), 95% (active); in test [1] (at 50.0 µM) it was 83.2% (active); in test [2] (setting [7]) it was 20%; in test [2] (setting [8]), 92% (active); in test [2] (at 50.0 µM), 77.5% (active). The growth inhibition is 23% in test [3] (setting [7]); 95% (active) in test [3] (setting [8]); 81.5% (active) in test [3] (at 50.0 µM); 2% in test [4] (setting [7]); 88% (active) in test [4] (setting [8]); 59.2% in test [4] (at 50.0 µM). The growth inhibition is 13% in test [5] (setting [7]); 91% (active) in test [5] (setting [8]); 70.7% (active) in test [5] (at 50.0 µM); 35% in test [6] (setting [7]); 95% (active) in test [6] (setting [8]); 82% (active) in test [6] (at 50.0 µM).
Consider `CCCCCCCCCCCCCCCCOCC(Cl)COP(=O)(O)OP(=O)(O)OCC1OC(n2cc(C)c(=O)[nH]c2=O)CC1O` (stereo unspecified), for which the growth inhibition in test [1] (setting [7]) is 27%; in test [1] (setting [8]), 99% (active); in test [1] (at 50.0 µM) it was 86% (active); in test [2] (setting [7]), 30%; in test [2] (setting [8]), 94% (active); in test [2] (at 50.0 µM) it was 59.6%. For the same compound, the growth inhibition is 90% (active) in test [3] (setting [7]); 99% (active) in test [3] (setting [8]); 93% (active) in test [3] (at 50.0 µM); 22% in test [4] (setting [7]); 85% (active) in test [4] (setting [8]); 63.1% in test [4] (at 50.0 µM). Also, the growth inhibition in test [5] (setting [7]) was 50%; in test [5] (setting [8]), 97% (active); in test [5] (at 50.0 µM), 79.5% (active); in test [6] (setting [7]), 67%; in test [6] (setting [8]), 97% (active); in test [6] (at 50.0 µM), 84.7% (active).
As for `COc1cc2c(cc1O)-c1c(cnn1-c1ccccc1)CCC2`, the growth inhibition in test [1] (setting [7]) was -7%; in test [1] (setting [8]), 85% (active); in test [1] (at 50.0 µM), 95.5% (active); in test [2] (setting [7]), -5%; in test [2] (setting [8]) it was 93% (active); in test [2] (at 50.0 µM), 96% (active). Besides, the growth inhibition in test [3] (setting [7]) is 2%; in test [3] (setting [8]), 88% (active); in test [3] (at 50.0 µM), 97.4% (active); in test [4] (setting [7]), -17%; in test [4] (setting [8]), 88% (active); in test [4] (at 50.0 µM), 55%. Further, the growth inhibition in test [5] (setting [7]) is -7%; in test [5] (setting [8]), 86% (active); in test [5] (at 50.0 µM), 93.3% (active); in test [6] (setting [7]), -8%; in test [6] (setting [8]) it was 92% (active); in test [6] (at 50.0 µM), 97.6% (active).
As to `CCN1CCNc2c3cc(OC)ccc3nc3c([N+](=O)[O-])ccc1c23`, the growth inhibition in test [1] (setting [7]) is -10%; in test [1] (setting [8]) it was 37%; in test [1] (at 50.0 µM), 42.2%; in test [2] (setting [7]) it was -19%; in test [2] (setting [8]), 7%; in test [2] (at 50.0 µM), 15.2%. Further, the growth inhibition is -9% in test [3] (setting [7]); 0% in test [3] (setting [8]); 39.8% in test [3] (at 50.0 µM); -2% in test [4] (setting [7]); 40% in test [4] (setting [8]); 7.8% in test [4] (at 50.0 µM). The growth inhibition in test [5] (setting [7]) is 1%; in test [5] (setting [8]) it was 2%; in test [5] (at 50.0 µM), -3.6%; in test [6] (setting [7]) it was -41%; in test [6] (setting [8]), 41%; in test [6] (at 50.0 µM), 71.7% (active).
Regarding `Oc1ccc2c(c1O)/C(=C/C=NCC1(O)OCC(O)C(O)C1O)C=N2` (stereo unspecified), the growth inhibition in test [1] (setting [7]) was 2%; in test [1] (setting [8]), -7%; in test [1] (at 50.0 µM), 67.3%; in test [2] (setting [7]) it was 5%; in test [2] (setting [8]) it was -7%; in test [2] (at 50.0 µM), 67.4%. The growth inhibition in test [3] (setting [7]) was 4%; in test [3] (setting [8]) it was 1%; in test [3] (at 50.0 µM) it was 88.4% (active); in test [4] (setting [7]), 0%; in test [4] (setting [8]), -9%; in test [4] (at 50.0 µM) it was 83.5% (active). In addition, the growth inhibition in test [5] (setting [7]) was 2%; in test [5] (setting [8]), -3%; in test [5] (at 50.0 µM), 48.3%; in test [6] (setting [7]) it was 2%; in test [6] (setting [8]), -2%; in test [6] (at 50.0 µM), 77% (active).
